This is an account of results in the supplement of paper PMC6522484.

Assay [1] has as its system DLD1. Briefly: cell viability (CellTiter-Glo) relative to plate median (fraction of plate median); higher = more viable cells. Conditions: 5 µM; treatment time 24 h; reporter: 7TFP. An outline of the steps: (§1)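 Values are well luminescence normalised to the plate median, from either a firefly luciferase or a CellTiterGlo readout on parallel plates. The cells, colorectal cancer lines stably transduced with lentiviral 7TFP or TCF4/Wnt firefly luciferase reporters, were treated with library compounds at a final 5 µM for 24 h. The mean of two independent replicates is listed.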

A further assay has as its system HCT116. Described as above. The settings on record: 5 µM; treatment time 24 h; reporter: TCF4/Wnt. The method in brief:
as §1

The test system of assay [2] is SW480. The description is as above. Conditions: 5 µM; treatment time 24 h; reporter: 7TFP. The method in brief:
as §1

Assay [3] has as its system DLD1. Briefly: TCF/Wnt firefly luciferase reporter signal relative to plate median (fraction of plate median); higher = higher Wnt reporter signal. Conditions: 5 µM; treatment time 24 h; reporter: 7TFP. The method in brief:
as §1
Background: A reporter such as luciferase makes a cellular process visible.

For assay [4], the system named is SW480. The assay is described as above. Conditions: 5 µM; treatment time 24 h; reporter: 7TFP. An outline of the steps:
as §1

± gives the standard deviation of the averaged measurements.

Consider `Cc1ccc(S(=O)(=O)NC(=O)NN2CC3CCCC3C2)cc1` (stereo not given), for which the results for the cell viability in the assay on DLD1 [1], with HCT116 and in the assay on SW480 [2] were 0.95 ± 0.063, 0.999 ± 0.044 and 0.974 ± 0.052, respectively. For the same compound, the “TCF/Wnt firefly luciferase reporter signal” value with DLD1 [3] worked out at 1.07 ± 0.071; in the assay on SW480 [4], 0.9645 ± 0.0035.
The like results for `N[C@@H](Cc1ccc(O)c(O)c1)C(=O)O` were, in that order, 1.075 ± 0.0071, 1.03 ± 0.064, 0.99 ± 0.071, 1.01 ± 0.04 and 1.09 ± 0.042.
For the compound `CC(=O)Oc1ccc2c(c1C(C)C)CCC1C(C)(C)CCC[C@]21C` (stereo not given in full), the cell viability in the assay with DLD1 [1] is 1.18 ± 0.22; in the assay on HCT116 it was 1.15 ± 0.071; with SW480 [2], 1.05 ± 0.05. Also, the “TCF/Wnt firefly luciferase reporter signal” value in the assay with DLD1 [3] came to 0.98 ± 0.11; with SW480 [4], 0.962 ± 0.047.
For `O=C(CCBr)N1CCN(C(=O)CCBr)CC1`, the cell viability in the assay with DLD1 [1] amounted to 1.07 ± 0.042; in the assay with HCT116, 1.035 ± 0.0071; with SW480 [2] it was 1.025 ± 0.0071. Besides, the “TCF/Wnt firefly luciferase reporter signal” value in the assay on DLD1 [3] was 1.03 ± 0.12; in the assay on SW480 [4], 1.01 ± 0.019.
As to `COC1C(OC(C)=O)C(C)OC(OC2C(Oc3cccc4c(OC(C)=O)c5c(=O)oc6ccc(C)c7c(=O)oc(c34)c5c67)OC(C)C(OC(C)=O)C2OC(C)=O)C1OC(C)=O` (stereo not given) [Chartreusin-pentaacetate], the cell viability in the assay with DLD1 [1] worked out at 0.99 ± 0.028; in the assay with HCT116, 1.04 ± 0.14; with SW480 [2], 0.932 ± 0.03. For the same compound, the “TCF/Wnt firefly luciferase reporter signal” value with DLD1 [3] worked out at 1.095 ± 0.0071; in the assay with SW480 [4], 1.1 ± 0.11.
Regarding `Cc1onc(-c2ccccc2)c1-c1ccc(S(N)(=O)=O)cc1`, the cell viability in the assay with DLD1 [1] turned out to be 0.844 ± 0.058; in the assay with HCT116, 1.02 ± 0.03; in the assay with SW480 [2], 1.05 ± 0.1. Also, the “TCF/Wnt firefly luciferase reporter signal” value in the assay on DLD1 [3] is 0.91 ± 0.044; in the assay with SW480 [4], 0.956 ± 0.17.
The like results for `NCCS` were, in that order, 1.02 ± 0.014, 1.07 ± 0.12, 1.035 ± 0.0071, 1.21 ± 0.021 and 1.16 ± 0.092.
As to `CC(C)c1c(O)c(-c2cc3c(c(C(C)C)c2O)CCC2C(C)(C)CCC[C@]32C)cc2c1CCC1C(C)(C)CCC[C@]21C` (stereo not given in full), the cell viability with DLD1 [1] is 1.02 ± 0.083; in the assay on HCT116, 1.07 ± 0.1; in the assay with SW480 [2] it was 1.02 ± 0.035. In addition, the “TCF/Wnt firefly luciferase reporter signal” value amounted to 1.26 ± 0.26 with DLD1 [3] and 1.09 ± 0.014 with SW480 [4].
On the same counts, the results for `Oc1c(Br)cc(Br)c2cccnc12` are 1.02 ± 0.021, 1.07 ± 0.071, 0.965 ± 0.064, 1.24 ± 0.014 and 1.12 ± 0.028.
On the same counts, the results for `C[C@](N)(Cc1ccc(O)c(O)c1)C(=O)O` are 0.981 ± 0.098, 0.996 ± 0.062, 1.03 ± 0.028, 1.04 ± 0.087 and 1.03 ± 0.12.
With `C[N+](C)(C)CCOC(N)=O`, the cell viability amounted to 0.994 ± 0.023 in the assay with DLD1 [1], 1.15 ± 0.057 in the assay on HCT116 and 0.9925 ± 0.0078 in the assay on SW480 [2]. In addition, the “TCF/Wnt firefly luciferase reporter signal” value in the assay on DLD1 [3] amounted to 1.13 ± 0.14; in the assay with SW480 [4], 0.847 ± 0.064.
On the same counts, the results for `O=C(O)c1cc2ccccc2[nH]1` [Indol-2-carboxylic acid] are 0.972 ± 0.097, 0.92 ± 0.016, 0.9215 ± 0.0064, 0.8775 ± 0.005 and 0.955 ± 0.042.
On the same counts, the results for `C[C@@H]1C[C@H]2[C@@H]3CCC4=CC(=O)C=C[C@]4(C)[C@@]3(F)[C@@H](O)C[C@]2(C)[C@@]1(O)C(=O)COP(=O)(O)O` are 1.03 ± 0.052, 1.02 ± 0.075, 1.01 ± 0.093, 0.954 ± 0.065 and 0.906 ± 0.0014.
The like results for `O=c1cc(-c2ccc(O)cc2)oc2cc(O)ccc12` were, in that order, 1.06 ± 0.13, 0.987 ± 0.1, 0.987 ± 0.033, 0.92 ± 0.11 and 1.04 ± 0.028.
`C[C@]12CC[C@@H]3c4ccc(O)cc4CC[C@H]3[C@@H]1CC[C@@H]2O`: the figures for the cell viability in the assay with DLD1 [1], in the assay with HCT116 and in the assay with SW480 [2] were 0.914 ± 0.11, 1.01 ± 0.098 and 0.949 ± 0.024, respectively. Moreover, the “TCF/Wnt firefly luciferase reporter signal” value is 1.07 ± 0.092 with DLD1 [3] and 1.02 ± 0.021 with SW480 [4].
On the same counts, the results for `CC(=O)[C@H]1CC[C@H]2[C@@H]3CC=C4C[C@@H](OC(=O)CCC(=O)O)CC[C@]4(C)[C@H]3CC[C@]12C` are 1.02 ± 0.021, 1.01 ± 0.018, 0.975 ± 0.033, 0.97 ± 0.03 and 1.1 ± 0.028.
`Cc1cc(=O)oc2cc(O)cc(O)c12`: the cell viability stood at 1.05 ± 0.042 in the assay on DLD1 [1], 1.11 ± 0.11 with HCT116 and 1 ± 0.053 in the assay with SW480 [2]. Besides, the figures for the “TCF/Wnt firefly luciferase reporter signal” value in the assay with DLD1 [3] and with SW480 [4] were 0.888 ± 0.12 and 0.975 ± 0.12, respectively.
The like results for `CC(C(=O)O)c1ccc(N2Cc3ccccc3C2=O)cc1` (stereo not given) were, in that order, 0.986 ± 0.035, 1.06 ± 0.035, 0.992 ± 0.054, 0.99 ± 0.14 and 1.05 ± 0.064.
On the same counts, the results for `Oc1c(I)cc(Cl)c2cccnc12` are 1.06 ± 0.21, 0.949 ± 0.12, 1.13 ± 0.042, 1.2 ± 0.27 and 1.14 ± 0.11.
On the same counts, the results for `CC(=O)Oc1ccc(-c2cc(=O)c3c(OC(C)=O)cc(OC(C)=O)cc3o2)cc1` are 0.993 ± 0.038, 0.934 ± 0.093, 0.9365 ± 0.005, 1.01 ± 0.021 and 0.926 ± 0.011.
Consider `C[C@@H]1CCC[C@H](C)N1NC(=O)c1ccc(Cl)c(S(N)(=O)=O)c1`, for which the values for the cell viability in the assay with DLD1 [1], in the assay on HCT116 and in the assay with SW480 [2] were 1.04 ± 0.068, 0.9815 ± 0.00071 and 0.96 ± 0.0071, respectively. In addition, the “TCF/Wnt firefly luciferase reporter signal” value with DLD1 [3] amounted to 0.993 ± 0.0099; with SW480 [4] it was 0.984 ± 0.052.
The like results for `O=C(O)C1CC([C@@H]2CCCCN2)CN2CCCCC12` (stereo not given in full) were, in that order, 1.03 ± 0.11, 1.03 ± 0.17, 0.981 ± 0.015, 1.07 ± 0.064 and 1 ± 0.064.
Consider `Nc1ncnc2c1ncn2[C@@H]1O[C@H](COP(=O)(O)O)[C@@H](O)[C@H]1O`, for which the cell viability with DLD1 [1] was 0.958 ± 0.025; with HCT116, 0.983 ± 0.081; in the assay on SW480 [2], 1.03 ± 0.059. Also, the entries for the “TCF/Wnt firefly luciferase reporter signal” value in the assay on DLD1 [3] and with SW480 [4] were 1.09 and 0.974 ± 0.12, respectively.
On the same counts, the results for `Cc1oncc1C(=O)Nc1ccc(C(F)(F)F)cc1` are 1.05 ± 0.11, 1.15, 1.13 ± 0.071, 1.14 ± 0.05 and 1.05 ± 0.11.
On the same counts, the results for `Oc1c(Cl)cc(Cl)cc1Sc1cc(Cl)cc(Cl)c1O` are 1.03 ± 0.058, 1.01 ± 0.022, 0.99 ± 0.043, 0.979 ± 0.059 and 0.959 ± 0.048.
Take `COc1cc(C)c2c(=O)cc(-c3ccccc3)oc2c1`: the cell viability was 0.991 ± 0.027 in the assay on DLD1 [1], 0.884 ± 0.083 in the assay on HCT116 and 1 ± 0.041 in the assay with SW480 [2]. In addition, the “TCF/Wnt firefly luciferase reporter signal” value in the assay on DLD1 [3] was 1.18 ± 0.092; in the assay with SW480 [4], 1.14 ± 0.014.
With `COc1c(O)cc(O)cc1O`, the cell viability came out at 1.01 ± 0.04 in the assay on DLD1 [1], 0.694 ± 0.33 with HCT116 and 1.01 ± 0.021 in the assay with SW480 [2]. Moreover, the results for the “TCF/Wnt firefly luciferase reporter signal” value in the assay on DLD1 [3] and in the assay with SW480 [4] were 1.09 ± 0.064 and 1.03 ± 0.042, respectively.
The like results for `Cc1cc(NS(=O)(=O)c2ccc(N)cc2)no1` were, in that order, 1.035 ± 0.0071, 1.15 ± 0.035, 1.01, 1.09 ± 0.11 and 0.988 ± 0.032.
The like results for `NC(=O)c1cccnc1` were, in that order, 1.02 ± 0.021, 1.01 ± 0.025, 0.982 ± 0.021, 1.16 ± 0.057 and 1.15 ± 0.11.
Consider `CC(C)[C@H](N)C(=O)OCCOCn1cnc2c(=O)nc(N)[nH]c21`, for which the cell viability in the assay with DLD1 [1] is 1.01 ± 0.028; in the assay with HCT116, 0.879 ± 0.12; in the assay on SW480 [2], 0.938 ± 0.0071. In addition, the “TCF/Wnt firefly luciferase reporter signal” value in the assay on DLD1 [3] is 0.969 ± 0.16; in the assay with SW480 [4] it was 0.876 ± 0.11.
